Reference: PubChem BioAssay (NCI)
The panel holds about 79,000 compounds, 15% with a hit somewhere; the sample as a whole holds those more often. Calls of active or inactive are those of the source. Cut-off read from the data, not from the text of the source: active = growth inhibition above about 70%; inactive = the rest.

Experiment: NCI Yeast Anticancer Drug Screen. Data for the mec2-1 strain (AID 157)
Details: S. cerevisiae mec2-1 strain, at 50.0 µM, hits give high values
Procedure, shortened: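 mec2-1 yeast strain, carrying an alteration in DNA damage repair or cell cycle control, was exposed to compounds; growth inhibition was measured relative to vehicle-treated controls.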

Compound | growth inhibition
ON1c2ccccc2-c2ccccc2C1(c1ccccc1)c1ccccc1 | 96.6% (active)
O=C(OCc1ccccc1)c1ccccc1O | 16.1% (inactive)
C=CCCCCCCCCC(=O)OC | -17.9% (inactive)
CC(=O)c1c(C)cc(C)nc1C | -12.2% (inactive)
Cc1cccc(CCSCCc2cccc(C)[n+]2[O-])[n+]1[O-] | -2.45% (inactive)
CCCNc1nc(N)[nH]c(=O)c1NC=O | -9.25% (inactive)
C(=C\c1cc(-c2cc(/C=C/c3ccccc3)[nH]n2)n[nH]1)/c1ccccc1 | 9.1% (inactive)
C=CCCCCCCCCC(=O)Nc1cc2c3c(c1)CCCN3CCC2 | 8.75% (inactive)
O=C1C=Cc2ccccc2/C1=C/c1nc(-c2ccc(Cl)cc2)oc1O | 7.05% (inactive)
COn1c(-c2ccccc2)nc2c1C(=O)N(C)CN2C | 1.7% (inactive)
CCCCCCCC[N+](C)([O-])CCCCCC[N+](C)([O-])CCCCCCCC (stereo not given) | 25.2% (inactive)
O=C(NI1OC(=O)c2ccccc21)c1ccc(Cl)cc1 | 6.05% (inactive)
COc1ccc(N=Cc2ccc([N+](=O)[O-])cc2)cc1 | 0.75% (inactive)
Cc1c(Cl)cccc1NC(=O)OC/C=C/c1ccccc1 | 33.2% (inactive)
COc1ccc(/C=C2\CCN=C2c2ccccc2)cc1OC | -1.85% (inactive)
Cc1[nH]c2ccccc2c1-c1cc(-c2cc(-c3c(C)[nH]c4ccccc34)nc(N)n2)nc(N)n1 | 8.95% (inactive)
CN(C)C=N[C@@H](C(=O)O)c1ccccc1 | -19.1% (inactive)
CCCCN=C(C)CC(=O)CC(=O)c1ccccc1 | 23.1% (inactive)
COc1ccc2c(c1OC)C(=O)OC2(O)C1=NCCc2cc3c(cc21)OCO3 (stereo not given) | -7.25% (inactive)
Cc1ccc(NC(=O)CCSC(=O)Nc2ccc(C)cc2)cc1 | -2.65% (inactive)

Compound | growth inhibition
Clc1ccc(-c2ccncc2)cc1 | -9.15% (inactive)
COc1ccc(/C=C2\N=C(c3ccc(N)cc3)OC2=O)cc1OC | -0.05% (inactive)
COc1ccc(/C=N/NC(=O)O)cc1 | -5.35% (inactive)
Oc1cccc2nc3cc(CN4CCOCC4)c(CN4CCOCC4)cc3nc12 | -18.4% (inactive)
CCC(=O)NCCc1ccccc1 | 29.6% (inactive)
N=C(CNC(=O)OCc1ccccc1)N1CCCC1C(=O)O (stereo not given) | 2.8% (inactive)
Clc1ccc(SCSc2ccc(Cl)cc2)cc1 | -7.35% (inactive)
COc1ccc(C(=O)Nc2ccccc2C#N)cc1 | -4.5% (inactive)
O=C(NN1C(=O)C(Cl)C1c1ccccc1Cl)c1ccccc1O (stereo not given) | -35.9% (inactive)
Cc1ccc(C)c(N2C(=O)C(=O)C(c3nc4ccccc4o3)/C(=N/N)C2=O)c1 (stereo not given) | 34% (inactive)
C#Cc1cccc(N=Cc2cc(Cl)cc(C)c2O)c1 | 10.8% (inactive)
CC1=CCC(=O)[C@]2(C)C(CC(=O)O)[C@]3(C)C4=C(C)C(c5ccoc5)C[C@@H]4O[C@@H]3[C@H](O)[C@@H]12 (stereo not given in full) | -9.6% (inactive)
Cc1[nH]c2c(O)ccc(O)c2c1C | -9.45% (inactive)
CCOC(=O)/C(=C\c1c(C)[nH]c2ccccc12)P(=O)(OCC)OCC | -15.7% (inactive)
COC(=O)C1(Br)c2ccccc2-c2ccccc21 | 17.7% (inactive)
Cc1ccc(S(=O)(=O)OC(c2ccccc2)c2ccccc2)cc1 | -10.9% (inactive)
O=C1OC(c2ccccc2)=N/C1=C/c1c(-c2ccccc2)c(-c2ccccc2)c2n1CCC2 | 9.75% (inactive)
O=NN(C(=O)NCCCl)c1[nH]c(=O)ncc1Br | -13.7% (inactive)
O=C(OCc1ccccc1CN1CCCC1)c1ccc([N+](=O)[O-])cc1Cl | -15.8% (inactive)
CCO/C=C1/N=C(Cc2ccccc2)OC1=O | -2.05% (inactive)

Experiment: NCI Yeast Anticancer Drug Screen. Data for the sgs1 mgt1 strain (AID 161);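 note: 0% = growth of cultures given vehicle only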
Details: S. cerevisiae sgs1 mgt1 strain, at 50.0 µM, hits give high values
Procedure, shortened: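 Compounds are added to genetically altered yeast, and growth is compared with cultures given vehicle alone to give percent inhibition.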

Compound | growth inhibition
ON1c2ccccc2-c2ccccc2C1(c1ccccc1)c1ccccc1 | 78.7% (active)
O=C(OCc1ccccc1)c1ccccc1O | 46.1% (inactive)
C=CCCCCCCCCC(=O)OC | 10.2% (inactive)
CC(=O)c1c(C)cc(C)nc1C | 17.4% (inactive)
Cc1cccc(CCSCCc2cccc(C)[n+]2[O-])[n+]1[O-] | -1.1% (inactive)
CCCNc1nc(N)[nH]c(=O)c1NC=O | -6.7% (inactive)
C(=C\c1cc(-c2cc(/C=C/c3ccccc3)[nH]n2)n[nH]1)/c1ccccc1 | -14.3% (inactive)
C=CCCCCCCCCC(=O)Nc1cc2c3c(c1)CCCN3CCC2 | 1.1% (inactive)
O=C1C=Cc2ccccc2/C1=C/c1nc(-c2ccc(Cl)cc2)oc1O | -8.75% (inactive)
COn1c(-c2ccccc2)nc2c1C(=O)N(C)CN2C | 7.3% (inactive)
CCCCCCCC[N+](C)([O-])CCCCCC[N+](C)([O-])CCCCCCCC (stereo not given) | 69.8% (inactive)
O=C(NI1OC(=O)c2ccccc21)c1ccc(Cl)cc1 | -38% (inactive)
COc1ccc(N=Cc2ccc([N+](=O)[O-])cc2)cc1 | 15.2% (inactive)
Cc1c(Cl)cccc1NC(=O)OC/C=C/c1ccccc1 | 14.8% (inactive)
COc1ccc(/C=C2\CCN=C2c2ccccc2)cc1OC | 2.85% (inactive)
Cc1[nH]c2ccccc2c1-c1cc(-c2cc(-c3c(C)[nH]c4ccccc34)nc(N)n2)nc(N)n1 | -25.8% (inactive)
CN(C)C=N[C@@H](C(=O)O)c1ccccc1 | -11.4% (inactive)
CCCCN=C(C)CC(=O)CC(=O)c1ccccc1 | 44.4% (inactive)
COc1ccc2c(c1OC)C(=O)OC2(O)C1=NCCc2cc3c(cc21)OCO3 (stereo not given) | 8.1% (inactive)
Cc1ccc(NC(=O)CCSC(=O)Nc2ccc(C)cc2)cc1 | -7.05% (inactive)

Compound | growth inhibition
Clc1ccc(-c2ccncc2)cc1 | 7.2% (inactive)
COc1ccc(/C=C2\N=C(c3ccc(N)cc3)OC2=O)cc1OC | 13.2% (inactive)
COc1ccc(/C=N/NC(=O)O)cc1 | -24% (inactive)
Oc1cccc2nc3cc(CN4CCOCC4)c(CN4CCOCC4)cc3nc12 | -1.05% (inactive)
CCC(=O)NCCc1ccccc1 | 14.3% (inactive)
N=C(CNC(=O)OCc1ccccc1)N1CCCC1C(=O)O (stereo not given) | 0.9% (inactive)
Clc1ccc(SCSc2ccc(Cl)cc2)cc1 | 6.5% (inactive)
COc1ccc(C(=O)Nc2ccccc2C#N)cc1 | -9.25% (inactive)
O=C(NN1C(=O)C(Cl)C1c1ccccc1Cl)c1ccccc1O (stereo not given) | -49.1% (inactive)
Cc1ccc(C)c(N2C(=O)C(=O)C(c3nc4ccccc4o3)/C(=N/N)C2=O)c1 (stereo not given) | 14.2% (inactive)
C#Cc1cccc(N=Cc2cc(Cl)cc(C)c2O)c1 | 36.5% (inactive)
CC1=CCC(=O)[C@]2(C)C(CC(=O)O)[C@]3(C)C4=C(C)C(c5ccoc5)C[C@@H]4O[C@@H]3[C@H](O)[C@@H]12 (stereo not given in full) | 9.65% (inactive)
Cc1[nH]c2c(O)ccc(O)c2c1C | -9.15% (inactive)
CCOC(=O)/C(=C\c1c(C)[nH]c2ccccc12)P(=O)(OCC)OCC | -22.9% (inactive)
COC(=O)C1(Br)c2ccccc2-c2ccccc21 | 0.45% (inactive)
Cc1ccc(S(=O)(=O)OC(c2ccccc2)c2ccccc2)cc1 | -0.4% (inactive)
O=C1OC(c2ccccc2)=N/C1=C/c1c(-c2ccccc2)c(-c2ccccc2)c2n1CCC2 | 3.05% (inactive)
O=NN(C(=O)NCCCl)c1[nH]c(=O)ncc1Br | -16% (inactive)
O=C(OCc1ccccc1CN1CCCC1)c1ccc([N+](=O)[O-])cc1Cl | -13.7% (inactive)
CCO/C=C1/N=C(Cc2ccccc2)OC1=O | 7.65% (inactive)
